Mtb MenB inh: M. tuberculosis MenB inhibitors, primary screen, biochemical, absorbance; MenB enzyme assay, absorbance read-out; inhibition, % (concentration not given with the values); 0.43% of 100,000 active; AID 540299, 2011; in the data active = inhibition above about 21%, passing the limit was not always enough
Target sequence (P9WNP5 whole entry, looked up): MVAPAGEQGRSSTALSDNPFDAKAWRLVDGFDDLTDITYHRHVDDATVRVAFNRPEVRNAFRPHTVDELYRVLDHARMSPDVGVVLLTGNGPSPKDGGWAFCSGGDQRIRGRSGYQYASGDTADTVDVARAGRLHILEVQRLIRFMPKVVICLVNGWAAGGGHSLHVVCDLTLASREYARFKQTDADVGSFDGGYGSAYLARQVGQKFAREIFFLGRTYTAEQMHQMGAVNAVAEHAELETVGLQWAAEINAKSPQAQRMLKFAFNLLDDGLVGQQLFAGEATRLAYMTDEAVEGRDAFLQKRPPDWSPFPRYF
Polio RdRp inh: poliovirus RdRp elongation inhibitors, primary screen, biochemical, fluorescence polarization, total intensity; Genome polyprotein (Poliovirus type 1 (strain Mahoney)), P03300; poliovirus polymerase elongation; active compounds read low; % elongation, % (compound at 16.7 µg/mL); 0.66% of 150,000 active; AID 588519, 2011; in the data active = % elongation below about 90%
MbtI inh: MbtI salicylate synthase inhibitors, primary screen, biochemical, fluorescence intensity. P9WFX0. purified MbtI enzyme, fluorescence intensity read-out. inhibition, % (no concentration beside the values). 0.89% of 100,000 active; in the data active = inhibition mostly above about 56%, no sharp cut-off; inactive = mostly below about 77%
AID504770: growth inhibition of E. coli YBA685, primary screen, V. cholerae RctB inhibitors | AID 504770, 2011 | z-score (concentration not given with the values) | E. coli YBA685 rctB-dependent plasmid, OD600 growth, 3 h; active compounds read low | 0.27% of 130,000 active; in the data active = z-score below about -2, passing the limit was not always enough
* hit, by the source's call; / = no result shown. The list is not random: actives were taken first. Their share in the collection is about 1.5%.

SMILES | Mtb MenB inh | Polio RdRp inh | MbtI inh | AID504770
CC1C(=O)c2ccccc2OC1O (stereo not given) | -3 | 103 | 45 | 0.85
CCOC(=O)/C=C1\SCC(=O)N1CCN(C)Cc1ccc(SC)cc1 | -26 | 100 | -5 | 0.05
O=c1cccc2n1CC1CC2CN(c2nc(N3CCCCC3)nc(N3CCCCC3)n2)C1 (stereo not given) | 0 | 99 | 5 | -2.7*
O=C(Cn1ncn2c(cc3ccccc32)c1=O)NCCc1ccccc1 | -8 | 102 | 14 | -0.8
CCOC(=O)CC(=O)c1c[nH]c2ccccc12 | -19 | 112 | / | -2.2*
O=C1CSC(=S)N1/N=C/c1cc(Br)cc(Br)c1O | -25 | 90* | 49 | -0.4
Cc1nc(C(F)(F)F)ccc1C(=O)NCC(O)c1ccccc1 (stereo not given) | -2 | 88* | -15 | -0.45
CC(C)OCC(O)CN (stereo not given) | 32* | 102 | -1 | 1.9
S=C(NCCN1CCOCC1)Nc1ccccc1 | -14 | 106 | -1 | -1.9
O=C1NCC(COc2cccc3ccccc23)O1 (stereo not given) | / | / | 3 | -0.65
Cn1cccc1C(=O)NC(=O)CSc1nc2ncc(Cl)cc2[nH]1 | -28 | 103 | -4 | -1.1
O=C(O)c1ccccc1-c1c2cc(Br)c(=O)cc-2oc2[c]([Hg])c(O)c(Br)cc12 | -2 | 70 | 104* | 0.05
COC(=O)C(C)N(C#N)c1nc(C)cc(C)n1 (stereo not given) | / | / | -6 | -0.2
CC1OS(=O)OC1(c1ccccc1)c1ccccc1 (stereo not given) | -16 | 89* | / | -1.3
O=C(O)c1ccc(C(=O)O)c(C(=O)c2ccccc2)c1 | / | / | / | 0.7
CN(C)C(=O)N1CCN(S(=O)(=O)c2ccccc2)CC1 | 37* | 101 | 2 | 1.4
O=S1(=O)CCC(NC(=S)SCCOc2ccccc2)C1 (stereo not given) | / | / | / | -3*
Cc1cc(NC(=O)CSc2ccccc2)no1 | 32* | 98 | 4 | -0.45
Cc1ccc(S(=O)(=O)N=C2C=CC(=O)C=C2)cc1 | 9 | 103 | 96* | -0.5
CCCCC1=NN2C(=N)/C(=C\c3cccn3-c3ccc(C)cc3C)C(=O)N=C2S1 | -20 | 102 | -4 | 0.7
S=c1nc(Cc2ccccc2)[nH][nH]1 | 19 | 96 | / | -0.35
Cn1nc(C(F)(F)F)c(CNC(=O)c2ccc(C(F)(F)F)cc2)c1N1CCOCC1 | / | / | / | 0
Cn1cc(NC(=O)NCCc2ccsc2)c2ccccc2c1=O | -5 | 57* | -7 | 0.45
CCOC(=O)c1nn(-c2ccc(OC)cc2)c(=O)c(C#N)c1C | / | / | -12 | -0.75
O=C(O)c1cn(-c2ccc(F)cc2)c2cc(N3CCNCC3)c(F)cc2c1=O | -4 | 99 | 2 | -3.5*
SMILES | Mtb MenB inh | Polio RdRp inh | MbtI inh | AID504770
O=C(/C=C/c1ccccc1)Nc1ccc2c(c1)OCO2 | -29 | 107 | -18 | -0.65
Cc1ccccc1C(=O)Nc1sc2c(c1C(N)=O)CCC2 | / | 104 | -9 | -0.8
Cc1cc(C)nc(N(C#N)C(=S)N(C)C)n1 | -5 | 102 | 102* | -1.1
Cc1cc(C)nc(NNC(=S)NCc2ccc3c(c2)OCO3)n1 | -16 | 98 | 75* | -0.5
COc1ccc(CNCCN2CCOCC2)cc1 | 28* | 102 | 4 | -0.4
O=C1COc2ccc(-c3cc(-c4ccccc4)c4c(n3)-c3ccccc3OC4)cc2N1 | / | 109 | / | /
Cn1cccc1/C=C/C(=O)OCC(=O)NC1(C#N)CCCCC1 | 2 | 98 | 0 | -0.35
O=C(CNC(=O)c1ccccc1)NCc1ccco1 | -18 | 103 | -3 | 1.2
COC(=O)c1ccc(-c2ccco2)n1Cc1cccc(F)c1 | -29 | 104 | 88 | -0.15
Cc1noc(C)c1CSc1ccccc1C(=O)NC(C)c1ccc(-n2ccnc2)cc1 (stereo not given) | 5 | 98 | 99* | -0.25
CN(CCC#N)S(=O)(=O)c1ccc2[nH]cc(C(=O)N(Cc3ccco3)CC3CCCO3)c(=O)c2c1 (stereo not given) | / | / | / | 0.15
N#Cc1c(Nc2ccccc2)s[nH]c1=O | 13 | 115 | 22 | -2.6*
COc1ccccc1OCC(=O)Nc1sc2c(c1C#N)CCCC2 | -29 | 106 | / | -0.4
N#CCOC(=O)c1ccc(-c2cc(=O)c3ccccc3o2)cc1 | / | / | / | -0.2
O=C(Nc1ccc(Cl)cc1Cl)c1c(O)c2c(n(Cc3ccco3)c1=O)CCCC2 | -3 | 103 | / | 0.15
Cc1ccc(SC(C)C(=O)Nc2ccc(N(C)C)cc2)cc1 (stereo not given) | -112 | 99 | 5 | 0.55
O=c1sn(-c2ccccc2C(F)(F)F)c(=O)n1CC1CC1 | 3 | 100 | 99* | -1.2
CCN(CC)Cn1c(=S)sc2ccccc21 | -13 | 100 | 87* | -1.6
COC(=O)c1ccc(/C=C/C(=O)OCC#N)cc1 | 3 | 88* | 1 | 0.4
CN(C)S(=O)(=O)c1ccc(S(=O)(=O)N2CCC(c3nc4c(nnn4Cc4cccc(F)c4)c(=O)[nH]3)CC2)cc1 | -16 | 101 | -2 | -0.9
NS(=O)(=O)c1ccc(N2C(=O)CSC2=S)cc1 | -75 | 99 | 57* | -1.2
C=C/C=C(\C=C(C)C)N(C(=O)NC1CCCCC1)C1=NCCCS1 | 29* | 102 | -1 | -1.3
O=C(COC(=O)c1cc2ccccc2oc1=O)Nc1ncccn1 | -21 | 88* | -96 | 1.1
COC(=O)c1c(NC(=S)NCc2ccco2)sc2c1CCC2 | -11 | 99 | 61* | -0.7
O=C(O)c1ccc2c(c1)ncn2C1CCCCC1 | 1 | 104 | -6 | 0.8
SMILES | Mtb MenB inh | Polio RdRp inh | MbtI inh | AID504770
CC(C)(C)c1nc(N2CCN(C(=O)c3ccco3)CC2)c2nnn(Cc3ccccc3Cl)c2n1 | 24* | 103 | 23 | 0.85
O=S(=O)(Nc1ncccn1)c1ccccc1 | 0 | 101 | -8 | -0.6
O=C(O)/C=C/c1cc(C(F)(F)F)cc(C(F)(F)F)c1 | 9 | / | 12 | -0.3
O=C(O)C1CC(c2ccc(F)cc2)=NO1 (stereo not given) | 15 | 84* | / | -0.65
CC(C)(C)C1CCc2onc(C(=O)Nc3sc4c(c3C#N)CCCC4)c2C1 (stereo not given) | / | 82* | / | /
COc1ccccc1NC(=O)CCc1c(C)nc2nc(CNC(=O)OC(C)(C)C)nn2c1C | -8 | 104 | -6 | 0.2
O=C1C2CCCC2=NN1c1ccccc1 (stereo not given) | -13 | 106 | 59* | 0.6
CC(Sc1nnc(CCNC(=O)c2ccccc2F)n1C)c1nc2ccccc2c(=O)[nH]1 (stereo not given) | 17 | 101 | 1 | -0.25
CC(=O)OCC(=O)Nc1ccccc1 | -30 | 3.0* | -8 | 1.6
CCC(=O)n1nc(-c2ccco2)nc1SCc1ccccc1 | -6 | 101 | -10 | -1.2
O=c1[nH]c2ccc(S(=O)(=O)Nc3ccc(O)cc3)cc2[nH]1 | 6 | 104 | -6 | -0.4
CCN(CCO)C1CC(=O)N(c2ccccc2C)C1=O (stereo not given) | 5 | 99 | 100* | -0.75
CCOc1cc(C(=O)CCC(=O)NCc2ccco2)ccc1O | 7 | 105 | 9 | 0.9
O=C(NCCc1ccccc1)c1cnn2cccnc12 | -4 | 100 | 0 | -1.1
CN(C)C(=O)CSCc1c(Cl)cccc1Cl | -9 | 34* | 4 | 0.4
Cc1nn(-c2ccccc2)c(C)c1-c1nc2ccccc2[nH]c1=O | -24 | 102 | -24 | -2.8
COC(=O)Cn1c(C(=O)OC)cc2c1ccn2C | 33* | 103 | 24 | 1.1
O=C(c1ccc2c(c1)N(Cc1ccccc1)C(=O)c1ccccc1S2=O)N1CCN(Cc2ccccc2)CC1 (stereo not given) | 3 | 101 | -2 | 0.65
CSc1ncccc1C(=O)OCc1c(C)noc1C | -17 | 109 | -11 | -0.7
CN(C)CCOC(=O)c1ccc2[nH]c3c(c2c1)CSCC3 | 5 | 99 | 50 | 1.2

Screening data deposited in PubChem by ICCB-Longwood Screening Facility, Harvard Medical School.
